Screens (PubChem)
This is a sample that favours compounds with a hit; in the whole collection about 9.4% have one here.
Pf growth 96h: P. falciparum growth inhibition at 96 hour, primary screen for plastid delayed-death inhibitors; P. falciparum luciferase reporter growth, 96 h; Potency, µM (top dose mostly 28.7 µM), hits mostly inhibitors; AID 504834; hit rate 6.9% among 320,000
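Delayed-death screen, second-generation endpoint: infected erythrocytes, 2% hematocrit, 0.05% parasitemia final; 96 hours at 37 C, 5% CO2; luciferase detection reagent; luminescence decrease equals reduced growth.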
AMA1-RON2 inh: disrupts binding of P. falciparum AMA1 to RON2 | Potency, µM (series often up to 58.2 µM), usual class: inhibitors | AlphaScreen AMA1-biotinylated RON2 peptide binding | AID 720542 | hit rate 0.2% among 360,000; also: nearly all actives have a fitted effect of over 45% in size
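AMA1 (3D7) with his tag at 25 nM final met compounds first, then biotinylated RON2 peptide at 25 nM; detection used donor plus acceptor beads, 10 µg/mL apiece, read by AlphaScreen after 30 min at room temperature.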
SARS PLpro yeast: SARS-CoV PLP inhibition in yeast; S. cerevisiae expressing SARS-CoV PLpro, growth rescue; Potency, µM (top dose mostly 32.9 µM), most hits filed as activators; hit rate 0.19% among 330,000; calls by dose curve; also: nearly all actives have a fitted effect of over 55% in size
Pf growth 48h: P. falciparum growth inhibition at 48 hours (one generation). P. falciparum luciferase growth in erythrocytes, 48 h. Potency, µM (top dose mostly 28.7 µM), actives largely listed as inhibitors. hit rate 5.9% among 310,000
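In quantitative HTS format, infected erythrocytes bearing luciferase-reporter parasites were treated for a single generation at 37 C. Luminescence after adding detection reagent served as the growth measure.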
Each line names hits and unclear results; the compound was inactive in the other large screens. Unless noted, calls follow the shape of the dose curve; as a rule, active = well fitted curve in the direction sought with a large enough effect; inconclusive = small, poorly fitted or top-dose-only effect, or another doubt; inactive = no such curve, though single readings can be large; an effect the other way counts as inactive or inconclusive.

CCN(CC)S(=O)(=O)c1ccc(C(=O)NCC(=O)N/N=C/c2ccccc2OC)cc1	SARS PLpro yeast inconclusive
c1ccc(CCn2nnnc2C(c2cccnc2)N2CCN(c3nc4ccccc4s3)CC2)cc1 (stereo not drawn)	Pf growth 48h 13µM
CCN(CC)S(=O)(=O)c1ccc2c(c1)nc(CCC(=O)Nc1ccc(N3CCOCC3)cc1)n2C	Pf growth 96h inconclusive, Pf growth 48h 15µM
CCCCCCSc1cccc(-c2nc3cc(C)ccn3c2NCc2ccccc2)c1	Pf growth 96h inconclusive, Pf growth 48h inconclusive
CCOc1ccc(C(C(=O)NCC2CCCO2)N(CCc2cccc(C)c2)C(=O)c2snc(C(N)=O)c2N)cc1 (stereo not drawn)	Pf growth 48h 9.28µM
CCN(CC)S(=O)(=O)c1cccc(N=Nc2sc(N)nc2C)c1	Pf growth 96h 12µM
O=C(NCCNC(=O)c1ccccc1[N+](=O)[O-])c1ccccc1[N+](=O)[O-]	none (no result: Pf growth 96h, SARS PLpro yeast, Pf growth 48h)
Oc1cccc(-c2nc3c4c(ncn3n2)-c2ccccc2CC42CCCC2)c1	Pf growth 96h 9.3µM, Pf growth 48h 12µM
COC(=O)c1ccc2c(c1)NC(=O)C(N1CCOCC1)S2 (stereo not drawn)	none
N#Cc1ccc(NC(=O)Cn2cnc([N+](=O)[O-])c2)cc1	Pf growth 96h 12µM
Cc1[nH]c2ccc(OC(F)(F)F)cc2c1CCN1C(=O)c2ccc(C(=O)O)cc2C1=O	none
O=C(Nc1ccccc1C(=O)Nc1ccccc1C(=O)NCc1ccco1)c1ccco1	Pf growth 48h 8.3µM (no result: Pf growth 96h)
COc1ccccc1NS(=O)(=O)c1ccc(C(=O)NCC(c2ccc(F)cc2)N2CCOCC2)cc1 (stereo not drawn)	none (no result: Pf growth 96h, Pf growth 48h)
CC1=NN(c2ccccc2)C(=O)/C1=C/C=C/c1ccccc1	Pf growth 96h inconclusive, AMA1-RON2 inh 3.2µM, Pf growth 48h inconclusive
O=C(CCN1C(=O)C2CCCCC2C1=O)NNC(=O)c1cccc(Cl)c1 (stereo not drawn)	none
Cc1ccc(S(=O)(=O)N(Cc2ccccc2Cl)C(=O)N2CCN(C)CC2)cc1	none (no result: SARS PLpro yeast)
CCN(CC)c1nc2ccccc2n(Cc2cccc(OC)c2)c1=O	Pf growth 96h 1.5µM, Pf growth 48h inconclusive
Nc1c(C(=O)Nc2ccc(S(=O)(=O)N3CCCC3)cc2)sc2nc3cc4c(cc3cc12)CCC4	Pf growth 48h 1.9µM
COc1ccc(OC)c(S(=O)(=O)N(C)CC(=O)Nc2cc(Cl)ccc2OC)c1	Pf growth 96h 7.4µM, Pf growth 48h 9.3µM
